Experimental data published in PubChem BioAssay (NCATS).
“And” between values parts separate entries of the source, which are not always exact repeats. Equal entries are not always repeated. Inconclusive results are not listed. The source made the active and inactive calls. Unless noted, calls come from the whole dose curve; as a rule, active = well fitted curve in the direction sought with a large enough effect; inconclusive = small, poorly fitted or top-dose-only effect, or another doubt; inactive = no such curve, though single readings can be large; an effect the other way counts as inactive or inconclusive.

Tests used:
[1] = Cell Viability - N2a (AID 540); conditions: N2a mouse neuroblastoma cell viability; activity change, negative = cytotoxicity: at 92.2 µM (top of the series);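 note: cells exposed to compound for 40 h at 37 °C; plate controls were DMSO alone for no effect and tamoxifen control for full effect; nearly all actives have a fitted effect of over 45% in size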
Outline: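 First, 1500 N2a cells per well incubate 5 hr at 37 °C; next, compounds are added and incubated 40 hr at 37 °C; finally CellTiter-Glo is added and luminescence read after 20 min, with AC50 derived by Hill modeling.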

[2] = Cellular Toxicity (caspase-3) Jurkat (AID 655); conditions: Jurkat caspase-3 activation, luminescence; caspase-3 activation: at 92.2 µM (top of the series), DMSO = 0%, tamoxifen = 100%;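 note: cells exposed to compound for 16 h at 37 °C before reading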
Outline: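 Luminescent Caspase-Glo 3/7 read-out (20 min, room temperature) after 16 h compound treatment at 37 C of 5000 Jurkat cells per well. AC50 derived by Hill-equation fitting, scaled between DMSO basal and 100 uM tamoxifen stimulation.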

[3] = Cellular Toxicity (caspase-3) BJ (AID 658);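 note: cells exposed to compound for 16 hours; 0% = DMSO basal and 100% = 10 µM staurosporine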
Outline: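 Readout: Caspase-Glo 3/7 luminescence increase in BJ cells after 16 hr treatment at 37 °C. Staurosporine and tamoxifen served as positive controls; AC50 values came from Hill modelling of data normalized to DMSO and 10 uM staurosporine.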

[4] = Cellular Toxicity (caspase-3) MRC-5 (AID 659);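 note: 0% = DMSO basal and 100% = 10 µM staurosporine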
Outline: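 Concentration-dependent caspase 3/7 activation is measured in human normal lung fibroblasts (MRC-5) following 16-hour treatment. AC50 values come from standard Hill-equation modeling of luminescence normalized to DMSO and 10 uM staurosporine.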

[5] = MultiTox-Fluor Cytotoxicity Assay - LYMP1-001 - Dead Cells (AID 946)
Outline: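 Cytotoxicity as increased dead-cell protease fluorescence (bis-AAF-R110, 485/520 nm), read 60 min after MultiTox-Fluor reagent. Human lymphoblastoid line exposed 16 h; Hill-fitted AC50, with DMSO as 0% and 15 uM tetraoctylammonium bromide as 100%.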

[6] = MultiTox-Fluor Cytotoxicity Assay - LYMP1-003 - Live Cells (AID 962);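 note: cells exposed to compound for 16 hours at 37 °C; 0% = DMSO only and full loss = 92 µM tetraoctylammonium bromide; cytotoxic hits lower the live-cell protease signal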
Outline: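 Cells plated at 2500 per well and incubated 5 hr; compounds added and incubated 16 hr at 37 C; MultiTox-Fluor reagent added for 60 min at room temperature; fluorescence of liberated AFC measured at 405/510 nm.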

[7] = Cell Viability - LYMP1-003 - Assay at 40 hr (AID 964); note: % is set by controls: 0 for no effect and ±100 for the full control effect; nearly all actives have a fitted effect of over 60% in size
Outline: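 This qHTS cytotoxicity screen treats human lymphoblastoid cells (LYMP1-003) with compounds for 40 hr and quantifies cellular ATP via luciferase luminescence.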

[8] = Cell Viability - LYMP2-004 (AID 966);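 note: plate controls were DMSO only for no effect and tetraoctylammonium bromide control for full effect; nearly all actives have a fitted effect of over 65% in size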
Outline: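 Acute toxicity is scored as a concentration-dependent drop in intracellular ATP, quantified by luciferase luminescence, in human lymphoblastoid cells exposed to compound for 24 hr. AC50 derives from Hill-equation modelling.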

[9] = Cell Viability - LYMP2-011 (AID 969);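 note: 0% = DMSO only and full inhibition = 92 µM tetraoctylammonium bromide; nearly all actives have a fitted effect of over 60% in size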
Outline: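 Acute toxicity is scored as a concentration-dependent drop in intracellular ATP of a human lymphoblastoid line after 24 hr treatment. Values are AC50s modeled with the Hill equation.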

[10] = Cell Viability - LYMP2-021 (AID 974);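 note: compound exposure lasts 24 hours at 37 °C; % is set by controls: 0 for no effect and ±100 for the full control effect; nearly all actives have a fitted effect of over 55% in size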
Outline: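 Concentration-response cytotoxicity in a human lymphoblastoid line: 24 hr treatment at 37 C in complete culture medium, tetraoctylammonium bromide as positive control, luminescent ATP quantitation as viability measure.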

[11] = Cell Viability - LYMP2-010 (AID 981);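 note: cells exposed to compound for 24 hours at 37 °C; % is set by controls: 0 for no effect and ±100 for the full control effect; nearly all actives have a fitted effect of over 55% in size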
Outline: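 Acute toxicity is scored as a concentration-dependent loss of cellular ATP in human lymphoblastoid cells after 24 hr compound exposure in complete medium. Tetraoctylammonium bromide is the positive control.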

[12] = Cell Viability - LYMP2-024 (AID 988);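 note: plate controls were DMSO only for no effect and 92 µM tetraoctylammonium bromide for full effect; nearly all actives have a fitted effect of over 60% in size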
Outline: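 Acute toxicity is measured as concentration-dependent loss of intracellular ATP in a human lymphoblastoid line treated 24 hours at 37 C. Luciferase luminescence quantifies ATP; AC50 values come from standard Hill-equation modelling.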

[13] = target: Peroxisome proliferator-activated receptor delta (Homo sapiens) (UniProt Q03181); test: qHTS assay for small molecule agonists of peroxisome proliferator-activated receptor delta signaling (AID 588534; calls by dose curve;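 note: 0% = DMSO basal wells and 100% = positive control agonist at 10 µM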)
Sequence of Peroxisome proliferator-activated receptor delta (Homo sapiens) (Q03181 whole entry, looked up): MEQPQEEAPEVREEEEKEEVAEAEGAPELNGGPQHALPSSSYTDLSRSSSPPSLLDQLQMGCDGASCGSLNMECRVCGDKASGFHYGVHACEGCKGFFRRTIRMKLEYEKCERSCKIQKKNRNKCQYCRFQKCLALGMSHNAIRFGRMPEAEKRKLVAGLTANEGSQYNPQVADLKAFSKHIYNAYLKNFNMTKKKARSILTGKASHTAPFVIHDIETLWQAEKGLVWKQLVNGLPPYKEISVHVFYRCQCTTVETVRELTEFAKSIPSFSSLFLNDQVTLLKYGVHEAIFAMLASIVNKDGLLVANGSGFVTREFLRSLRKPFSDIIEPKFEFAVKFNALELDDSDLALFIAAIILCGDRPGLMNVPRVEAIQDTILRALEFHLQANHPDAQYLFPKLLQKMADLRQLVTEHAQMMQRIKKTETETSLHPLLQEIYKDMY
Outline: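 Reporter cells were plated and held 5 hrs at 37 C before compounds were added. After 18 hrs at 37 C, CCF4 dye was loaded for 2 hrs at RT and fluorescence measured.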

[14] = qHTS assay for small molecule activators of the p53 signaling pathway (AID 651743; active = well fitted activation curve with a large enough effect in the signal ratio, not every such curve was filed as active; the % refers to the signal ratio; note: % of control where 0% means no effect); conditions: HCT-116 p53RE-bla, beta-lactamase FRET ratio, 16 h; activation: active compounds read high
Outline: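 Screen for p53 pathway agonists uses stably transfected p53RE-bla HCT-116 cells, 4,000 per well, treated 16 h at 37 C with compounds in DMSO.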

[15] = qHTS assay for small molecule activators of the human pregnane X receptor (PXR) signaling pathway (AID 720659; call rule not given here; note: 0% is about no effect)
[16] = Cell Viability - LYMP1-003 - Assay at 24 hr (AID 963);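 note: plate controls were DMSO only for no effect and tetraoctylammonium bromide positive control for full effect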
Outline: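 Acute toxicity in LYMP1-003 lymphoblastoid cells: 24 hr compound treatment at 37 C, ATP measured with CellTiter-Glo after 30 min at room temperature. AC50 derived by fitting the Hill equation to qHTS titrations.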

[17] = Cell Viability - LYMP2-014 (AID 983);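 note: plate controls were DMSO only for no effect and 92 µM tetraoctylammonium bromide for full effect; nearly all actives have a fitted effect of over 50% in size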
Outline: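 Decrease in intracellular ATP after 24 hr treatment at 37 C, measured by luciferase luminescence, indicated cytotoxicity. Concentration-response data were fitted with the standard Hill equation to give AC50.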

[18] = Cell Viability - LYMP2-016 (AID 984);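 note: cells exposed to compound for 24 hours at 37 °C; % is set by controls: 0 for no effect and ±100 for the full control effect; nearly all actives have a fitted effect of over 55% in size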
Outline: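 Cytotoxicity was scored by luminescent ATP content (CellTiter-Glo) after 24 h compound exposure at 37 C of a human lymphoblastoid line at 2500 cells/well. Concentration-response data were fitted to the Hill equation for AC50.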

[19] = Cell Viability - LYMP2-018 (AID 985);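 note: compound exposure lasted 24 hr at 37 °C; plate controls were DMSO only for no effect and tetraoctylammonium bromide at 92 µM for full effect; nearly all actives have a fitted effect of over 50% in size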
Outline: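 Acute cytotoxicity is scored as a concentration-dependent drop in intracellular ATP after 24 hr exposure of the lymphoblastoid line in complete culture medium, measured by luciferase luminescence. Potency is expressed as AC50 from Hill modelling.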

[20] = qHTS assay for small molecule agonists of the antioxidant response element (ARE) signaling pathway measured by Nrf2-dependant transcriptional activity (AID 720636; active = well fitted curve in the direction sought with a large enough effect in the repeat runs; an effect the other way counts as inactive or inconclusive;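 note: HepG2 cells with an ARE-driven luciferase reporter; % of control where 0% means no effect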)
Outline: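 ONE-Glo luminescence, read 30 min after reagent addition at room temperature, reflected ARE reporter activity in HepG2 cells that had been incubated with compound for 16 hr at 37 C in 1% dialyzed FBS.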

Nc1ccc(Cc2ccc(N)cc2)cc1
inactive: Potency [1] | caspase-3 activation [2] 2.26% | outcome [3] | outcome [4] | outcome [5] | outcome [6] | Potency [7] | Potency [8] | Potency [9] | Potency [10] | Potency [11] | Potency [12] | outcome [13] | activation [14] -1.69% and -2.54% | outcome [15]

CCCCC(=O)Cl
inactive: Potency [1] | caspase-3 activation [2] 1.28% | outcome [4] | outcome [6] | outcome [16] | Potency [8] | Potency [9] | Potency [10] | Potency [17] | Potency [18] | Potency [19] | Potency [12] | outcome [13] | activation [14] 1.32% | Potency [20] | outcome [15]

Nc1cc(Cl)cc(C(=O)O)c1Cl
inactive: Potency [1] | outcome [3] | outcome [4] | outcome [5] | outcome [16] | Potency [7] | Potency [8] | Potency [9] | Potency [10] | Potency [11] | Potency [17] | Potency [18] | Potency [19] | Potency [12] | outcome [13] | activation [14] -3.99% and 3.61% | Potency [20] | outcome [15]

CCCCOC(C)=O
inactive: Potency [1] | outcome [3] | outcome [4] | outcome [5] | outcome [6] | outcome [16] | Potency [7] | Potency [8] | Potency [9] | Potency [10] | Potency [11] | Potency [17] | Potency [18] | Potency [19] | Potency [12] | outcome [13] | activation [14] -4.75% | Potency [20]

Nc1cc(Cl)cc(Cl)c1
inactive: Potency [1] | outcome [3] | outcome [4] | outcome [5] | outcome [6] | outcome [16] | Potency [7] | Potency [8] | Potency [10] | Potency [11] | Potency [18] | Potency [19] | Potency [12] | outcome [13] | activation [14] 1.82% | Potency [20] | outcome [15]

CC(=O)NNc1ccccc1
inactive: Potency [1] | caspase-3 activation [2] 1.53% | outcome [3] | outcome [4] | outcome [5] | outcome [16] | Potency [7] | Potency [8] | Potency [9] | Potency [10] | Potency [11] | Potency [17] | Potency [18] | Potency [19] | Potency [12] | Potency [20] | outcome [15]

CCN(CC)CCO
inactive: Potency [1] | caspase-3 activation [2] 2.76% | outcome [3] | outcome [4] | outcome [5] | outcome [6] | outcome [16] | Potency [7] | Potency [8] | Potency [9] | Potency [10] | Potency [17] | Potency [18] | Potency [19] | outcome [13] | activation [14] 0.771% | Potency [20] | outcome [15]

O=[N+]([O-])c1ccc2c3c(cccc13)CC2
inactive: caspase-3 activation [2] 0.699% | outcome [3] | outcome [4] | outcome [6] | outcome [16] | Potency [7] | Potency [8] | Potency [9] | Potency [11] | Potency [17] | Potency [18] | Potency [19] | Potency [12] | outcome [13] | activation [14] -4.24% and -1.29% | Potency [20] | outcome [15]

OCCOCCO
inactive: Potency [1] | caspase-3 activation [2] -0.825% | outcome [3] | outcome [4] | outcome [5] | outcome [6] | Potency [8] | Potency [9] | Potency [10] | Potency [11] | Potency [17] | Potency [18] | Potency [12] | outcome [13] | Potency [20] | outcome [15]
